Screens deposited in PubChem BioAssay by National Center for Advancing Translational Sciences (NCATS).
FBPA Giardia inh = qHTS Assay for Inhibitors of Fructose-1,6-bisphosphate Aldolase from Giardia Lamblia. purified Giardia FBPA. Potency, µM (highest dose often 59.6 µM), for inactives: top-dose activity, negative = inhibition, most hits filed as inhibitors. hit rate 0.71% among 290,000. AID 2451, 2010; note: potency is the fitted concentration of half-maximal effect; nearly all actives have a fitted effect of over 55% in size
Target sequence (A8B2U2 whole entry, looked up): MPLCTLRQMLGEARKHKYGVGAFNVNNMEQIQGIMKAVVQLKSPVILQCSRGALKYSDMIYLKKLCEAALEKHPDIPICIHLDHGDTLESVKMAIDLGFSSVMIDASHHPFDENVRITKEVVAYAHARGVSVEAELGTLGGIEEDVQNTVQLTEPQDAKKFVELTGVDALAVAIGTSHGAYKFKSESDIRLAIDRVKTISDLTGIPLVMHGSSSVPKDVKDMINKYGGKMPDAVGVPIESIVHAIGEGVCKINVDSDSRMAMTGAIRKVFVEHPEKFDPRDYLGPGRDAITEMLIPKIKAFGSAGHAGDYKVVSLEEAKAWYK
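40 nM FBPA preincubated 10 min at RT with compound (up to 57.5 uM final), then substrate plus GAPDH/TPI/NAD/arsenate coupling and diaphorase/resazurin added. Fluorescence read after 20 min at RT, 525/598 nm.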
Marburg entry inh = qHTS for inhibitors of binding or entry into cells for Marburg Virus. Marburg virus pseudotyped entry inhibition, cell reporter. hit rate 1.8% among 300,000. AID 540276, 2011. Potency, µM (titrated, usually from 37.8 µM), for the others: at the top dose activity change, negative = inhibition, hits mostly inhibitors; calls by dose curve; tested in HEK293 cells; note: potency is the fitted concentration of half-maximal effect
HCV inh = qHTS Assay for Inhibitors of Hepatitis C Virus (HCV) | Huh7.5.1 HCVcc-Cre infection, luciferase reporter, 44 h | Potency, µM (series often up to 41.8 µM), for inactives: at the highest dose activity change, negative = inhibition, most hits filed as inhibitors | hit rate 3.4% among 340,000; note: potency is the fitted concentration of half-maximal effect
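Seed cells (1,000/well) for 4 h; treat with compound and infect with HCVcc-Cre, moi about 0.5. Incubate 44 h, then detect luciferase activity.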
FMDV inh = High Throughput Screening for Foot and Mouth Disease Virus Antivirals; FMDV antiviral cell-based qHTS; AID 1159524, 2015; hit rate 1.2% among 410,000; Potency, µM (series often up to 57.9 µM), inactives show top-dose activity change, negative = inhibition, most hits filed as inhibitors; calls by dose curve; tested in HEK293T cells; note: read-out not given here; potency is the fitted concentration of half-maximal effect; nearly all actives have a fitted effect of over 45% in size
HCMV antiviral = qHTS Assay for inhibitors of the human cytomegalovirus (HCMV); activity change, negative = inhibition, % at 57.5 µM; AID 1259415, 2018; HFF cells, HCMV-luciferase reporter, 72 h; active compounds read low; hit rate 4.5% among 410,000; in the data active = activity change below about -60%; inconclusive = no clear call, values can overlap the other calls; inactive = above about -39%
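Screen run at 2 compound doses on HFFs infected with reporter HCMV, MOI 1 PFU/cell. Luciferase activity from cell lysates at 72 h post infection gave inhibition relative to buffer-only and Salinomycin wells.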
LASV entry inh = qHTS for Inhibitors of binding or entry into cells for Lassa Virus | Lassa virus pseudotype entry inhibition, cell reporter | Potency, µM (titrated, usually from 37.9 µM), inactives show at the top dose activity change, negative = inhibition, hits mostly inhibitors | hit rate 1.2% among 300,000 | AID 540256, 2011; calls by dose curve; tested in HEK293 cells; note: potency is the fitted concentration of half-maximal effect; nearly all actives have a fitted effect of over 50% in size
The depositor's hits bear a star; ! = not active in a repeat; [ ] = remark or other dose. A selection: hits, their analogues and other compounds. The true share with any hit is near 8.3%. Unless noted, calls come from the whole dose curve; as a rule, active = well fitted curve in the direction sought with a large enough effect; inconclusive = small, poorly fitted or top-dose-only effect, or another doubt; inactive = no such curve, though single readings can be large; an effect the other way counts as inactive or inconclusive. % is set by controls: 0 for no effect and ±100 for the full control effect.

Screening C/C(=N\NC(=O)CCCNc1ccc(C)cc1)c1ccccn1 returned FBPA Giardia inh 9%, Marburg entry inh 6.5µM*, HCV inh inconclusive, FMDV inh -28%, HCMV antiviral -67* and LASV entry inh -20%.
For Cc1ccc2[nH]ccc(=O)c2c1 the results were FBPA Giardia inh 1%, Marburg entry inh -26%, HCV inh -19%[8.37 µM], FMDV inh -11%, HCMV antiviral 6 and LASV entry inh -23%.
For O=C1C(c2cc(=O)c3ccccc3[nH]2)=C(O)c2ccccc21 the results were FBPA Giardia inh inconclusive, Marburg entry inh 5.6µM*, HCV inh 8%, FMDV inh -12%, HCMV antiviral 13 and LASV entry inh inconclusive.
COc1ccc(CCN2CCC(Nc3nc4ccccc4n3Cc3ccc(F)cc3)CC2)cc1 was read as FBPA Giardia inh 5%, Marburg entry inh 4.1µM*, HCV inh 16µM*, FMDV inh 0% and LASV entry inh inconclusive.
`Cc1cc2ncn(/N=C/c3ccc([N+](=O)[O-])s3)c2cc1C` gave FBPA Giardia inh -9%, Marburg entry inh inconclusive, HCV inh 11µM*, FMDV inh -16%, HCMV antiviral -5 and LASV entry inh -6%.
Screening Cc1ccc(S(=O)(=O)N2CCN(C(=O)C3CCN(C(=O)c4ccc(F)cc4)CC3)CC2)c(C)c1 returned Marburg entry inh inconclusive, HCV inh 11µM*, FMDV inh inconclusive, HCMV antiviral -30 and LASV entry inh inconclusive.
Cc1cc(C)c2c(CC(=O)Nc3ccccc3C(F)(F)F)coc2c1 was read as Marburg entry inh -11%[46.1 µM], FMDV inh -2%, HCMV antiviral -11 and LASV entry inh 20%[46.1 µM].
`COc1cc(SC#N)ccc1N=Cc1c(C)[nH]n(-c2ccc(C)c(C)c2)c1=O` gave FBPA Giardia inh 2%, Marburg entry inh inconclusive, HCV inh inconclusive, FMDV inh 13µM*, HCMV antiviral -65* and LASV entry inh 11µM*.
`CN1C/C(=C\c2ccc(N3CCOCC3)cc2)C(=O)/C(=C/c2ccc(N3CCOCC3)cc2)C1` gave FBPA Giardia inh -29%, Marburg entry inh inconclusive, HCV inh 11µM*, FMDV inh inconclusive, HCMV antiviral inconclusive and LASV entry inh 2%.
For O=C1C(=O)c2ccccc2C([O-])=C1[n+]1ccccc1 the results were FBPA Giardia inh -30%, HCV inh 6%, FMDV inh 22µM* and HCMV antiviral -36.
For O=C(CCN1CCCO1)NC1CCCc2c1cnn2-c1ccccc1F (centres undefined) the results were HCV inh -20%, FMDV inh -12% and HCMV antiviral -17.
For CCOC(=O)c1sc(NC(=O)CCN2CCN(C)CC2)c(C(=O)OCC)c1C the results were FBPA Giardia inh 3%, Marburg entry inh 0%, HCV inh 14µM*, FMDV inh -20%, HCMV antiviral inconclusive and LASV entry inh 11µM*.
CCOc1ccc(-n2nc3c(SCCN4CCCC4)nnc(C)c3c2C)cc1 was read as FBPA Giardia inh -13%, Marburg entry inh inconclusive, HCV inh 10µM*, FMDV inh inconclusive, HCMV antiviral inconclusive and LASV entry inh 7%.
COc1ccc(N2CCN(C(=O)Cc3coc4ccc(C)cc34)CC2)cc1 was read as Marburg entry inh 20%[46.1 µM], FMDV inh -19%, HCMV antiviral -114* and LASV entry inh -9%[46.1 µM].
Screening Brc1ccc(-c2ccc(/C=N/Nc3nc(N4CCOCC4)nc(N4CCOCC4)n3)o2)cc1 returned FBPA Giardia inh 5%, Marburg entry inh 4µM*, HCV inh inconclusive, FMDV inh inconclusive, HCMV antiviral inconclusive and LASV entry inh -12%[46.1 µM].
COc1ccc(CCC(=O)NCCS(=O)(=O)N2CCN(c3ccccc3OC)CC2)cc1 was read as FBPA Giardia inh -4%, HCV inh 14µM*, FMDV inh -25% and HCMV antiviral inconclusive.
